IL-1B inflam inh = qHTS for Inhibitors of Inflammasome Signaling: IL-1-beta AlphaLISA Primary Screen | AID 743279, 2014 | activity change, % at 57.5 µM | hit rate 4.7% among 360,000 | THP-1 LPS/ATP IL-1B secretion, AlphaLISA, 16 h; active compounds read low; in the data active = activity change below about -50%; inconclusive = mostly about -30% to -49%
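Secreted IL-1B measured by AlphaLISA bead assay after 16 h compound exposure of THP-1 cells; compounds (final up to 57.5 uM) added 1 h before LPS (250 ng/mL) and ATP (1.25 mM) stimulation; lower signal means less secretion.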
TDP1 block = qHTS Assay for Inhibitors of Tyrosyl-DNA Phosphodiesterase (TDP1) | Potency, µM (highest dose often 130 µM), for the others: at the highest dose activity change, negative = inhibition, hits mostly inhibitors | Tyrosyl-DNA phosphodiesterase 1 (Homo sapiens), Q9NUW8 | hit rate 0.28% among 350,000 | recombinant TDP1, AlphaScreen DNA substrate cleavage; note: potency is the fitted concentration of half-maximal effect; nearly all actives have a fitted effect of over 40% in size
Target sequence (Q9NUW8 whole entry, looked up): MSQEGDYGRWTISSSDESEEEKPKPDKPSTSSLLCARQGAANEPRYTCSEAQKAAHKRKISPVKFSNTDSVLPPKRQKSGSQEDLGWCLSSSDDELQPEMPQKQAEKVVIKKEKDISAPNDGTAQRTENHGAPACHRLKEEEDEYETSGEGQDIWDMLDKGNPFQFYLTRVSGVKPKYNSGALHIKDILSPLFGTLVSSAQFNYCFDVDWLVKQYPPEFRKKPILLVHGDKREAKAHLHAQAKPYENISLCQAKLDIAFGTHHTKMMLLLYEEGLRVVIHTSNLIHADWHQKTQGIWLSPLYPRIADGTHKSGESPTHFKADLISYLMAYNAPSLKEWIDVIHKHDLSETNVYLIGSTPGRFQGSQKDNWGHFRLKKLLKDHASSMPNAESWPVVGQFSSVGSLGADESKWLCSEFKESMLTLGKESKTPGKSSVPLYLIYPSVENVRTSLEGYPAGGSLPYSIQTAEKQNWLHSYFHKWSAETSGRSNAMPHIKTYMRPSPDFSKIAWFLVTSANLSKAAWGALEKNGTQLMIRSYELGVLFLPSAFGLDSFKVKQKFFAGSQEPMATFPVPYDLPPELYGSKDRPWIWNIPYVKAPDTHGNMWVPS
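E. coli-derived human Tdp1, 1 nM final. Cpd preinc 15 min RT; substrate 15 nM final, 5 min RT; AS bead mix 10 ug/ml final, 10 min RT. Signal loss = tyrosine-FITC cleavage. No-enzyme wells = max signal.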
Six1-Eya2 inh = qHTS Assay for Inhibitors of the Six1/Eya2 Interaction; Homeobox protein SIX1 (Homo sapiens) + Protein phosphatase EYA2 (Homo sapiens), …; AlphaScreen GST-Six1/His-Eya2 binding, biochemical; active compounds read low; activity change, % (concentration not given with the values); hit rate 0.56% among 360,000; in the data active = activity change below about -65%; inconclusive = mostly about -30% to -63%
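Homogeneous AlphaScreen proximity assay pairing GST-Six1 with His-tagged Eya2 (added as 5X mix: 250 nM and 500 nM) in 50 mM Tris pH 8.0, 300 mM NaCl, 1 mM TCEP. Glutathione donor and nickel acceptor beads; 1 h, 37 °C, dark.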
CtBP-E1A inh = qHTS Assay for Inhibitors of the CtBP/E1A Interaction; AlphaScreen GST-E1A/His-CtBP binding, 1536-well; active compounds read low; activity change, % (no concentration beside the values); hit rate 0.49% among 340,000; in the data active = activity change below about -65%; inconclusive = mostly about -30% to -63%
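Homogeneous bead-based format: GST-tagged E1A captured on glutathione donor beads, His-tagged CtBP on nickel acceptor beads; compounds precede bead addition by 2 h at 37 °C.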
TDP1 cell CPT = qHTS for Inhibitors of human tyrosyl-DNA phosphodiesterase 1 (TDP1): qHTS in cells in presence of CPT. Potency, µM (highest dose often 46.2 µM), without a hit: top-dose activity change, negative = growth inhibition, usual class: inhibitors. hit rate 12% among 420,000. AID 686979, 2013. chicken DT40 Tdp1-/-;hTDP1 cells + 20 nM CPT, ATP luminescence, 48 h; note: potency is the fitted concentration of half-maximal effect; nearly all actives have a fitted effect of over 55% in size
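Cell growth measured by CellTiter-Glo luminescence after a minimum 48 h, 37 C compound exposure with 20 nM CPT in Tdp1-knockout DT40 cells stably expressing hTDP1, seeded 400/well; qHTS titration format.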
TDP1 cell noCPT = qHTS for Inhibitors of human tyrosyl-DNA phosphodiesterase 1 (TDP1): qHTS in cells in absence of CPT; hit rate 15% among 420,000; DT40 Tdp1-/- hTDP1 cells, no CPT, ATP luminescence, 48 h; AID 686978, 2013; Potency, µM (titrated, usually from 46.2 µM), inactives show at the highest dose activity change, negative = growth inhibition, usual class: inhibitors; note: potency is the fitted concentration of half-maximal effect; nearly all actives have a fitted effect of over 55% in size
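Camptothecin absent (DMSO only). Human TDP1-complemented DT40 knockout cells, 400 cells/well, 37 °C for minimum 48 hr; ATP measured via CellTiter-Glo, 30 min dark incubation, luminescence.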
* = called active by the depositor; i = inactive; ? = inconclusive; / = not tested or not shown; [ ] = dose if it differs, or a comment. In the library only some 18% were active in any assay of this set; here they are far more common. Unless noted, calls come from the whole dose curve; as a rule, active = well fitted curve in the direction sought with a large enough effect; inconclusive = small, poorly fitted or top-dose-only effect, or another doubt; inactive = no such curve, though single readings can be large; an effect the other way counts as inactive or inconclusive. % is set by controls: 0 for no effect and ±100 for the full control effect.

SMILES | IL-1B inflam inh | TDP1 block | Six1-Eya2 inh | CtBP-E1A inh | TDP1 cell CPT | TDP1 cell noCPT
Cc1ccc(S(=O)(=O)N/N=C/c2cccc3nccnc23)cc1 | 5 | 9% | -2 | / | 13µM* | 15µM*
CCN(CC)C(=O)c1cccc(-c2csc(C(O)c3ccc(F)c(F)c3)n2)c1 (stereo not drawn) | 3 | / | 0 | 1 | 23µM* | ?
CCOC(=O)c1ccccc1NC(=O)c1c(-c2ccccc2)noc1C | / | -11% | / | / | 9.2µM* | 4.6µM*
C#CCN(C[C@H]1[C@H](OC(=O)Nc2cccs2)[C@H](OC(=O)Nc2cccs2)C[C@H]2C(=O)N(c3ccccc3)C(=O)[C@@H]12)S(=O)(=O)c1ccc(C)cc1 | -15 | / | -8 | -1 | 2% | -2%
O=C(NC12CC3CC(CC(C3)C1)C2)c1cc([N+](=O)[O-])ccc1N1CCOCC1 | -19 | / | -2 | -8 | -7% | 0%
COc1ccccc1-c1nc(SCC(=O)Nc2ccccc2F)n[nH]1 | i | 4% | 2 | 3 | ? | ?
CCc1cc2c(=O)n(Cc3ccco3)c(SCC(=O)NCC3CCCO3)nc2s1 (stereo not drawn) | -6 | 10% | 0 | 11 | 15µM* | 16µM*
CCOc1ccccc1NC(=O)CSc1cn[nH]n1 | -91* | / | 5 | 4 | -1% | -6%
CC(c1ccco1)N(C(=O)C12CC3(C)CC(C)(CC(C)(C3)C1)C2)c1ccccn1 (stereo not drawn) | -13 | -7% | 3 | -2 | -100% | ?
Cc1ccc(C)c(N2CCN(S(=O)(=O)c3ccc4[nH]c5c(c4c3)CCCC5)CC2)c1 | / | 11% | / | / | ? | ?
COc1ccc(C)cc1NC(=O)COC(=O)c1ccc(OCc2ccc(Cl)cc2Cl)c(OC)c1 | 0 | -1% | 0 | 3 | 18µM* | 16µM*
CC(=O)c1cccc(N2C(=O)C3C(C(=O)Nc4cc(C)on4)C4(C)C=CC3(O4)C2C(=O)NC(C)(C)C)c1 (stereo not drawn) | 9 | 2% | 2 | 4 | ? | -1%
O=C(Nc1ccc2c(c1)OCO2)c1cc(C2CCCCN2S(=O)(=O)c2cccs2)on1 (stereo not drawn) | -14 | / | -19 | -10 | ? | 23µM*
Cc1nc(-c2ccc(S(=O)(=O)Nc3ccc(S(N)(=O)=O)cc3)cc2)co1 | 0 | 2% | 8 | -13 | ? | 13%
COc1cc(Cl)ccc1NC(=S)N(CCN1CCOCC1)C1CCN(C(C)=O)CC1 | 0 | 5% | 1 | / | -13% | -7%
CCc1ccc(N(C(C)=O)c2nc(CCl)cs2)cc1 | -23 | 7% | -3 | 1 | -10% | 10µM*
O=C(CNC(=O)C(c1ccccc1)c1ccccc1)OCC(=O)c1cccs1 | 2 | 3% | 13 | 0 | 1.6µM* | 1.5µM*
O=C(O)c1ccc(C2CCCCC2)cn1 | -2 | 11% | -90* | -85* | ? | ?
Nc1c(N(Cc2ccco2)C(=O)c2ccc(Cl)cc2)c(=O)[nH]c(=O)n1Cc1ccccc1 | -12 | 0% | -1 | -3 | -27% | -22%
CC1CCCN(C(=O)C2CCCN(S(=O)(=O)c3cccc4nsnc34)C2)C1 (stereo not drawn) | -12 | 0% | 3 | 3 | ? | -28%
CCOc1ccc(NC(=O)c2ccc3c(c2)CCN3S(=O)(=O)c2ccc(Cl)cc2)cc1 | / | 0% | / | / | -23% | ?
Cc1cc(C)cc(-n2c(C)nc3cc(C(=O)NCc4ccc(F)cc4)ccc32)c1 | / | 3% | / | / | ? | 15µM*
Cc1ccc(C2SCC(=O)N2Cc2cn3ccsc3n2)o1 (stereo not drawn) | ? | -1% | -3 | -2 | 4% | -8%
COc1ccc(C2C(C#N)=C(N)N(c3cccnc3)C3=C2C(=O)CC(C)(C)C3)cc1OC (stereo not drawn) | 7 | 1% | 13 | 3 | 23µM* | ?
O=C(CC1CCCCC1)Nc1ccccc1-c1ccccc1 | -4 | 3% | 2 | / | ? | 21µM*
SMILES | IL-1B inflam inh | TDP1 block | Six1-Eya2 inh | CtBP-E1A inh | TDP1 cell CPT | TDP1 cell noCPT
O=C(C1CCCN1S(=O)(=O)c1ccc(Cl)cc1)N1CCOCC1 (stereo not drawn) | 9 | 2% | 8 | 0 | 1% | -4%
C[C@]12c3[nH]c4ccccc4c3CCN1C(=O)C(CC(=O)NCc1cccc(C(F)(F)F)c1)C[C@@H]2C(=O)N1CCCCC1 (stereo partly drawn) | -66* | 4% | -7 | -11 | 21µM* | 15µM*
CC(=O)c1cccc(Nc2cc(C)nc3c(C)cc(C)cc23)c1 | -53* | 3% | -3 | 2 | ? | 15µM*
CCOC(=O)c1cc(S(=O)(=O)Nc2ccc(C)cc2Cl)[nH]n1 | / | 4% | / | / | -20% | -27%
O=C(/C=C/c1ccco1)NC(=S)Nc1ccc(O)c(-c2nc3ccccc3s2)c1 | 26 | -2% | -2 | -7 | 18µM* | 21µM*
Cc1ccc(NC(=O)CN2C(=O)CCn3nc(-c4cccn4C)cc32)c(Cl)c1 | / | 11% | / | / | ? | ?
Cc1oc(-c2ccccc2)nc1CS(=O)CC(=O)N1CCc2ccccc2C1 (stereo not drawn) | 11 | 0% | -4 | 5 | 9.2µM* | 26µM*
O=C(Nc1cccc(Cl)c1)C1CCCN1S(=O)(=O)c1cccc2cccnc12 (stereo not drawn) | / | 0% | / | / | ? | ?
CC(=O)Nc1ccc(S(=O)(=O)Nc2cccc(-c3ccc4nncn4n3)c2)cc1 | -10 | 4% | -6 | -5 | -1% | -3%
CCOC(=O)c1ccc(NC(=O)c2ccccc2[N+](=O)[O-])cc1 | 12 | 4% | 2 | 2 | -7% | 18µM*
Nc1c(C(=O)Nc2ccc(S(=O)(=O)N3CCCC3)cc2)sc2nc3ccc(OC(F)(F)F)cc3cc12 | -97* | 1% | -4 | 3 | 9.2µM* | 18µM*
C/C(=N\NC(=O)c1cccc(O)c1)c1ccc(NC(=O)Cc2ccccc2)cc1 | 24 | 2% | -11 | -4 | -21% | -12%
O=C(c1ccc(NS(=O)(=O)/C=C/c2ccccc2)cc1)N1CCCCC1 | -76* | -11%[0.505 µM] | 6 | -6 | ? | 12µM*
Cc1cc(C)n2c(Br)c(CSc3nc4ccccc4o3)nc2n1 | 31 | -3% | -13 | -17 | ? | ?
CCOC(=O)C(C)Sc1nc2c(c(=O)[nH]c(=O)n2C)n1CCc1ccccc1 (stereo not drawn) | -11 | 1% | -1 | 1 | -20% | -23%
COc1cccc(C(O)c2nc(-c3ccccc3OC)cs2)c1 (stereo not drawn) | -15 | / | 6 | 1 | ? | ?
CCOC(=O)c1sc2ccc(S(=O)(=O)N3CCOCC3)cc2c1N | -9 | 7% | -4 | 4 | ? | -25%
COc1ccc(N2CCN(C(=O)c3cc4c(=O)n(Cc5cccs5)ccc4nc3C)CC2)cc1 | / | 8% | / | / | ? | 26µM*

Screening data (PubChem BioAssay)
